# Source: PubChem BioAssay
# FAS TE block = inhibitors of human fatty acid synthase thioesterase domain | P49327 | recombinant FAS-TE, OMFH fluorogenic substrate, fluorescence endpoint | inhibition, % at 15 µM | 360,000 tested, 0.67% active | AID 602261;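 active = compounds whose normalised, plate-corrected inhibition of enzyme fluorescence in the single-dose primary screen is 50% or more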;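 also: 0% = DMSO with enzyme and 100% = substrate without enzyme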
# KLK7 zymogen act = proKLK7 (human) activation, primary screen. P49862. purified proKLK7, EDANS-DABCYL substrate fluorescence; 100% is mature enzyme control, 0% vehicle. activation, % at 7 µM. 370,000 tested, 0.9% active;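 active = activation above the mean of all tested compounds plus 3 SD, computed per campaign excluding outliers beyond control limits, cut at about 13% in these data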
# ADAM17 inh = inhibitors of human ADAM17; 370,000 tested, 0.83% active; recombinant ADAM17, EDANS/DABCYL FRET peptide cleavage; inhibition, % at 6.95 µM; AID 720648;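 active = inhibition above the mean of compounds lying between control limits plus 3 SD, set per campaign, cut at about 8.5% in these data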;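 also: 0% = DMSO-only wells as the low control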
# Target sequence (P78536 215-824 limits assumed): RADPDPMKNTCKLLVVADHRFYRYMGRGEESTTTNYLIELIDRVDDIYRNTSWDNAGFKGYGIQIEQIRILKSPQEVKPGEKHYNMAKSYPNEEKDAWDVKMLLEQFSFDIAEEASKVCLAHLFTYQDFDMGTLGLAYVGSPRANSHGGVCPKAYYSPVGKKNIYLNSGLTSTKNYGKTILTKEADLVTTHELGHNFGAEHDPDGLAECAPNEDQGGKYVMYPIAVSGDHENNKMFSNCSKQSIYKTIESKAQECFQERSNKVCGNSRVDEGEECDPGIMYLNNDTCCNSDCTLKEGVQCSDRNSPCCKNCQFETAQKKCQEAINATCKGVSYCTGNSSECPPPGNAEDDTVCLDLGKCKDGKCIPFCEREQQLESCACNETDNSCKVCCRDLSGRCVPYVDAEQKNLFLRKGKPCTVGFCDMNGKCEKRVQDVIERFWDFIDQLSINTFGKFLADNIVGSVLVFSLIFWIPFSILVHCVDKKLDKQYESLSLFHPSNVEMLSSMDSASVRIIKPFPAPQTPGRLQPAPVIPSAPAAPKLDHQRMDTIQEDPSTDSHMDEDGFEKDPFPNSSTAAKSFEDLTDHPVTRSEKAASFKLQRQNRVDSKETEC
# NR3A LBD binder = NR3A (human) ligand-binding domain modulation; Tm shift relative to glycine control, % at 25 µM; AID 1259313; NR3A LBD differential scanning fluorimetry, Tm shift; 0% = protein alone, 100% = glycine-bound protein; 340,000 tested, 2.5% active;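 active = melting temperature shift of at least 10% of the positive control shift, at one fixed dose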
# ADAM10 inh = inhibits human ADAM10; O14672; recombinant ADAM10, EDANS/DABCYL FRET peptide cleavage, 3 h; inhibition, % at 7 µM; 370,000 tested, 0.62% active;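 active = inhibition above a per-campaign cutoff equal to the mean of compounds falling between control-based bounds plus 3 SD, cut at about 20% in these data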;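 also: 0% = DMSO wells while the 100% control is not disclosed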
# * = called active by the depositor; / = no result given. An excerpt weighted towards active compounds, which were near 4.6% of everything screened.
SMILES,FAS TE block,KLK7 zymogen act,ADAM17 inh,NR3A LBD binder,ADAM10 inh
COc1ccc(NC(=O)COC(=O)c2c3c(nc4ccccc24)CCCC3)cc1,14,0,3,-10,19
CCCCCC(=O)N=Nc1c(O)[nH]c2ccc([N+](=O)[O-])cc12,10,0,-2,30*,-8
c1ccc(Cn2ccnc2SCc2nnc(-c3ccccc3)o2)cc1,-3,-1,4,11*,15
Cc1oc2c(C)c(O)ccc2c(=O)c1-c1nncn1-c1ccccc1,-7,-1,-10,0,-35
COC(=O)C1=C(C)N(Cc2cccc(C(F)(F)F)c2)C(=NCc2ccc(OC)cc2)NC1c1cccc(C(F)(F)F)c1 (stereo unspecified),/,1,1,/,-4
Clc1cccc(N/N=C/c2ccc(N3CCOCC3)s2)c1,45,0,0,19*,1
Cc1ccc(S(=O)(=O)N/N=C\c2cn(-c3ccccc3)nc2-c2ccccc2)cc1,36,0,6,29*,10
O=C(Nc1nnc(Cc2ccc(Cl)cc2)s1)c1cccs1,-8,0,-2,12*,2
CC(C)CC(=O)NC(=S)Nc1nc(-c2ccc(Cl)cc2)cs1,16,0,-3,30*,2
O=C(Nc1ccccn1)c1cc(-c2ccc(Cl)s2)nc2ccccc12,26,-49,-45,-10,-185
c1cncc(Cc2cc3ccccc3[nH]2)c1,-13,0,-3,-2,-8
C/C(=N\Nc1nc(N)cc(Cl)n1)c1ccc(Cl)c(Cl)c1,1,0,-2,18*,-3
O=C(Nc1ccc(Cl)cc1)Nc1nnc(CSCc2ccc(Cl)cc2)s1,5,0,3,24*,1
O=[N+]([O-])c1ccc(Nc2ccc(Cl)cc2)nc1,28,0,6,11*,4
COc1ccc(OC)c(S(=O)(=O)Nc2ccc(C(C)=O)cc2)c1,-3,0,-4,11*,-1
O=C(N/C(=C/c1cccc([N+](=O)[O-])c1)C(=O)N1CCCCC1)c1cccs1,11,0,0,4,2
NS(=O)(=O)c1ccc(NC(=O)CSc2nc3ccccc3c(=O)n2-c2ccc(Br)cc2)cc1,/,0,-1,/,17
CC(C)N1CCCCC(NC(=O)COCc2ccccc2)C1=O (stereo unspecified),/,-1,-8,/,-6
COc1ccc(NC(=O)c2ccc(C)cc2Cl)c([N+](=O)[O-])c1,2,0,-5,11*,-5
NC(=O)c1ncn([C@@H]2O[C@H](C(=O)N3CCN(Cc4ccccn4)CC3)[C@@H](O)[C@H]2O)n1,/,0,1,/,1
O=C(Nc1ccc(-c2nc3ccccc3[nH]2)cc1)c1ccc(N2C(=O)CCC2=O)cc1,-6,2,0,24*,-4
N/C(=N\NS(=O)(=O)c1cc(C(F)(F)F)cc(C(F)(F)F)c1)c1ccccn1,2,0,-2,-1,5
Cc1ccsc1/C=N/NC(=O)c1nnn(-c2nonc2N)c1CSc1ccccc1,-4,0,-6,36*,-5
CC(=O)c1cccc(Nc2nc(-c3ccccc3)cs2)c1,14,1,0,32*,-1
COC(=O)[C@]12C[C@H](CC(=O)N3CCCCC3)C(=O)N(Cc3ccccc3)C1=C[C@H](C(C)C)O[C@@H]2C1CC1,/,-1,7,/,2
SMILES,FAS TE block,KLK7 zymogen act,ADAM17 inh,NR3A LBD binder,ADAM10 inh
NC(=O)[C@@H]1CCCN1C(=O)[C@@H](Cc1ccccc1)NC(=O)[C@H]1O[C@@H](n2ccc(N)nc2=O)[C@H](O)[C@@H]1O,/,0,-3,/,-7
O=S(=O)(NCCCCNS(=O)(=O)c1c(F)cccc1F)c1ccc2c(c1)OCCO2,-7,0,-1,15*,3
COc1cccc(C(NC(C)=O)c2ccc3cccnc3c2O)c1 (stereo unspecified),0,0,0,-4,8
CCN(CC)CCCN1CC(O)=C(c2nc3ccccc3s2)C1=N,-4,0,-1,18*,-6
Cc1ccc([N+](=O)[O-])cc1-c1ccc(/C=C(\C#N)c2[nH]nc(N)c2C#N)o1,-16,-1,2,17*,7
CCOc1ccc2nc(SCC(=O)Nc3ccc4c(c3)OCO4)sc2c1,21,0,3,19*,3
Cc1c[nH]c2cccc(-c3ccc(Cl)cc3Cl)c12,/,0,2,/,4
Cc1cc(NC(=O)c2ccc(Cl)cc2Cl)no1,-4,0,2,2,5
CS(=O)(=O)c1ccccc1C(=O)Nc1ccc(-c2nc3ccccc3o2)cc1,2,1,-2,-3,-5
